GoLoco inh red: qHTS Assay for Inhibitors of RGS12 GoLoco Motif Activity (Red Fluorophore) | Gai1:RGS12 GoLoco peptide FP, rhodamine, 10 min | Potency, µM (series often up to 61.6 µM), without a hit: at the highest dose activity, negative = inhibition, most hits filed as inhibitors | actives 0.44% (n = 230,000) | Guanine nucleotide-binding protein G(i) subunit alpha-1 (Homo sapiens), P63096 | AID 880, 2007; active = well fitted inhibition curve with a large enough effect, not every such curve was filed as active; inactive = no such curve, though single readings can be large or run the other way; note: nearly all actives have a fitted effect of over 30% in size
L3MBTL1 block: qHTS Assay for the Inhibitors of L3MBTL1 | AlphaScreen L3MBTL1–H3K9me1 peptide binding | Potency, µM (titrated, usually from 57.1 µM), without a hit: at the top dose activity, negative = inhibition, hits mostly inhibitors | actives 0.66% (n = 230,000) | Lethal(3)malignant brain tumor-like protein 1 (Homo sapiens), Q9Y468; note: nearly all actives have a fitted effect of over 60% in size
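First, the protein-peptide complex forms for 30 min at room temperature (L3MBTL1 50 nM, biotinylated H3K9me1 peptide 75 nM). Next, compounds are pin-transferred and incubated 30 min. Finally, AlphaScreen beads are added and read after 30 min.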
APEX1 inh: qHTS Assay for Inhibitors of the Human Apurinic/apyrimidinic Endonuclease 1 (APE1); DNA repair nuclease/redox regulator APEX1 (Homo sapiens), P27695; AID 2517, 2012; recombinant APE1, TAMRA/BHQ-2 abasic DNA cleavage fluorescence; actives 0.35% (n = 350,000); Potency, µM (doses to about 65.8 µM), for inactives: at the top dose activity change, negative = inhibition, actives largely listed as inhibitors;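 note: plate controls were vehicle for no effect and reference inhibitor for full effect; nearly all actives have a fitted effect of over 55% in size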
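Kinetic fluorescence read (525 ex/598 em nm, three reads 60 s apart) of AP-site incision; signal = third minus first read. Enzyme 0.75 nM, dual-labelled THF duplex 50 nM, compound preincubation 15 min RT.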
BLM inh: qHTS Assay for Inhibitors of Bloom's syndrome helicase (BLM). Potency, µM (doses to about 56.1 µM), inactives show top-dose activity change, negative = inhibition, most hits filed as inhibitors. recombinant BLM DNA unwinding, fluorescence dequenching. actives 0.2% (n = 350,000). AID 2528, 2010;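 note: plate controls were vehicle for no effect and no enzyme for full effect; nearly all actives have a fitted effect of over 35% in size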
JMJD2E inh: qHTS Assay for Inhibitors of Human Jumonji Domain Containing 2E (JMJD2E); Lysine-specific demethylase 4E (Homo sapiens), B2RXH2; JMJD2E catalytic domain, FDH-coupled NADH fluorescence (FDH is formaldehyde dehydrogenase); Potency, µM (titrated, usually from 57.1 µM), without a hit: at the top dose activity change, negative = inhibition, most hits filed as inhibitors; actives 1.6% (n = 230,000); active = well fitted inhibition curve with a large enough effect, not every such curve was filed as active; inconclusive = small, poorly fitted or top-dose-only effect, or another doubt; inactive = no such curve, though single readings can be large or run the other way;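 note: 0% = wells with enzyme and -100% = buffer wells without enzyme; nearly all actives have a fitted effect of over 50% in size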
RECQ1 inh-1: qHTS Assay for Inhibitors of RecQ-Like Dna Helicase 1 (RECQ1); ATP-dependent DNA helicase Q1 (Homo sapiens), P46063; RECQ1 DNA unwinding, red fluorescence kinetic read; Potency, µM (titrated, usually from 57.3 µM), inactives show at the highest dose activity, negative = inhibition, most hits filed as inhibitors; actives 0.54% (n = 240,000);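 note: plate controls were vehicle for no effect and no enzyme for full effect; nearly all actives have a fitted effect of over 30% in size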
Target sequence (P46063 whole entry, looked up): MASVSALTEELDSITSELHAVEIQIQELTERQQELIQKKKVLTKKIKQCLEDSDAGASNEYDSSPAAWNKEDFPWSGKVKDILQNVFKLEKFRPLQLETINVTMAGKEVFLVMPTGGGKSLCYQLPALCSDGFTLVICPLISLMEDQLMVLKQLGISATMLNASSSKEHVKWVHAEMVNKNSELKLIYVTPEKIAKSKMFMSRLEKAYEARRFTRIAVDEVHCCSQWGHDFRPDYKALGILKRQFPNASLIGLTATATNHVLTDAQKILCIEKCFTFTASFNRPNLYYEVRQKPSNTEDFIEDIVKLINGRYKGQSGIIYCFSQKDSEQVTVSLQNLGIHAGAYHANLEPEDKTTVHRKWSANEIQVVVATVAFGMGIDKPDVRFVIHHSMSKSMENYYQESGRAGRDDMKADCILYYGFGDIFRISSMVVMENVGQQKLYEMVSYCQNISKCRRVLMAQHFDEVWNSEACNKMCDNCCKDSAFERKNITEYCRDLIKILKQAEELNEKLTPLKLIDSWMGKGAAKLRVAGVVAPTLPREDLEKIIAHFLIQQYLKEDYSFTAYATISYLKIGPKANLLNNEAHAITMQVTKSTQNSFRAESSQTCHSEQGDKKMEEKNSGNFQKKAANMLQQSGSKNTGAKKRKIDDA
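50 nM RECQ1T1 preincubated 15 min with compound in Tris pH 8.0 buffer with MgCl2, DTT, Tween-20 and 2.5 ug/ml poly(dI-dC); started with 200 nM TAMRA/BHQ-2 forked duplex and 2 mM ATP. Unwinding read as fluorescence (525/598 nm), two reads 2 h apart.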
RECQ1 conf: Confirmation qHTS Assay for Inhibitors of RecQ-Like Dna Helicase 1 (RECQ1); shares compounds with RECQ1 inh-1; Potency, µM (top dose mostly 229 µM), inactives show top-dose activity change, negative = inhibition, most hits filed as inhibitors; AID 2708, 2010; RECQ1 helicase DNA unwinding, fluorescence; actives 28% (n = 610); note: nearly all actives have a fitted effect of over 45% in size
ADP FP counter: Counterscreen for RECQ1 Inhibitors: ADP Fluorescence Polarization Displacement Assay; AID 2711, 2010; Potency, µM (titrated, usually from 228 µM), without a hit: at the highest dose activity change, negative = inhibition, most hits filed as inhibitors; ADP fluorescence polarization displacement counterscreen; actives 27% (n = 530); shares compounds with RECQ1 inh-1; note: nearly all actives have a fitted effect of over 45% in size
RECQ1 inh-2: Confirmation qHTS Assay for Inhibitors of RecQ-Like Dna Helicase 1 (RECQ1) - Round 2 Cherry Picks; shares compounds with RECQ1 inh-1; recombinant RECQ1 DNA unwinding, red fluorescence; Potency, µM (top dose mostly 119 µM), for inactives: at the top dose activity, negative = inhibition, most hits filed as inhibitors; actives 15% (n = 1,100); note: nearly all actives have a fitted effect of over 50% in size
The depositor's hits bear a star; i = inactive; ? = inconclusive; nt = not tested or not shown; [ ] = another dose, or the depositor's remark. Many of the other results were omitted from the sample, so hits are more common in it than they were. Unless noted, calls come from the whole dose curve; as a rule, active = well fitted curve in the direction sought with a large enough effect; inconclusive = small, poorly fitted or top-dose-only effect, or another doubt; inactive = no such curve, though single readings can be large; an effect the other way counts as inactive or inconclusive. Unless noted, % is set by controls: 0 for no effect and ±100 for the full control effect; potency is the fitted concentration of half-maximal effect.

SMILES	GoLoco inh red	L3MBTL1 block	APEX1 inh	BLM inh	JMJD2E inh	RECQ1 inh-1	RECQ1 conf	ADP FP counter	others
CC1Cc2ccccc2N1C(=O)CSc1nnc(-c2ccc(S(=O)(=O)N3CCOCC3)cc2)n1C (stereo not drawn)	3%	-8%	12%	-1%	3%	-3%	0%	?
CC(C)c1onc(-c2c(Cl)cccc2Cl)c1COc1ccc(/C=C/c2cccc(C(=O)O)c2)c(Cl)c1	nt	nt	-5%	32µM*	nt	32µM*	nt	nt	RECQ1 inh-2=35µM*
Cc1ccccc1CS(=O)(=O)CCC(=O)NCCCN1CCN(c2ccccc2F)CC1	0%	5%	-11%	-3%	0%	-12%	nt	nt
C=C1c2cccc(O)c2C(O)=C2C(=O)[C@]3(O)C(O)=C(C(N)=O)C(=O)[C@@H](N(C)C)[C@@H]3[C@@H](O)[C@H]12	-45%	0.89µM*	2.5µM*	-11%	?	7.9µM*	?	7.1µM*	RECQ1 inh-2=-7%
C=C1C=C(C(F)F)n2ncc(C(=O)NCCc3ccccc3Cl)c2N1	nt	nt	23%	nt	nt	nt	nt	nt
COc1ccc(S(=O)(=O)Nc2nc3ccccc3nc2Nc2ccc3c(c2)OCO3)cc1	12%	1%	2%	0%	0%	-1%	nt	nt
COc1cc(/C=N/N2C(C)CCCC2C)cc(Br)c1O (stereo not drawn)	-4%	0%	-1%	0%	?	-15%	nt	nt
O=C(CCN1CCCCC1)N1CCc2c([nH]c3ccccc23)[C@H]1c1cccnc1	5%[14.2 µM]	nt	nt	nt	nt	nt	nt	nt
NC[C@H]1O[C@H](O[C@H]2[C@H](O)[C@@H](O[C@H]3O[C@H](CO)[C@@H](O)[C@H](N)[C@H]3O)[C@H](N)C[C@@H]2N)[C@H](O)[C@@H](O)[C@@H]1O	nt	nt	-2%[21 µM]	nt	nt	nt	nt	nt
COc1ccc(N2CCN(C(CNS(=O)(=O)c3ccc(OC)c(C)c3)c3ccco3)CC2)cc1 (stereo not drawn)	nt	nt	nt	-8%	nt	nt	nt	nt
Cc1cc(C(F)(F)F)nn1CC(=O)NNC(=S)Nc1ccc(Cl)cc1	3%	0%	-5%	0%	0%	-2%	nt	nt
C=CCOC(=O)C1C(=O)CC(C)(O)C(C(=O)OCC=C)C1c1ccc(N(C)C)cc1 (stereo not drawn)	-8%	nt	0%	-3%	5%	?	nt	nt	RECQ1 inh-2=-9%
Cc1cc(C2(c3ccc(O)c(C)c3)OC(=O)c3ccccc32)ccc1O	39%	?	?	-16%	1%	-11%	nt	nt
C=CCN1c2ccccc2[C@]23C[C@@H](C(=O)OC)N(S(=O)(=O)c4ccc(C(F)(F)F)cc4)C2=NC(C(=O)OC)=C(C(=O)OC)[C@H]13	5%[14.2 µM]	nt	-2%[12.4 µM]	1%[12.4 µM]	9%[11.4 µM]	0%[11.5 µM]	nt	nt
COc1ccc(NC(=O)COC(=O)Cc2ccc(-c3ccccc3)cc2)c(OC)c1	-9%	4%	-4%	-6%	3%	i	nt	nt
CC(/C=C/c1ccccc1F)=N\NC(=O)c1ccccc1	-2%	nt	8%	-8%	-2%	-2%	nt	nt
O=C(CSc1nc2ccccc2[nH]1)N1c2ccccc2Sc2ccccc21	16%	-1%	?	-7%	-1%	?	nt	nt	RECQ1 inh-2=?
N=c1c(C(=O)NCc2ccc(F)cc2)cc2c(=O)n3ccccc3nc2n1CCCN1CCOCC1	9%	5%	15%	-7%	?	?	nt	nt	RECQ1 inh-2=3%
Cc1ccc(NC(=O)/C(=C\c2ccco2)NC(=O)c2ccco2)cc1	nt	nt	-7%	-2%	nt	nt	nt	nt
O=C(Nc1ccccc1)c1ccccc1NS(=O)(=O)c1ccc(Cl)s1	-2%	-4%	7%	-5%	-8%	10%	nt	nt
CCOC(=O)c1sc(N/N=C/c2ccccc2)nc1C	4%	7%	-2%	-4%	?	i	nt	nt
Cc1ccc2nc3c(cc(C#N)c(=O)n3-c3nnc(SCc4ccc(F)cc4)s3)c(=O)n2c1	nt	nt	nt	-6%	nt	nt	nt	nt
Cc1ccc(-c2csc(NC(=O)C3=NN(c4ccccc4)C(=O)CC3)n2)cc1	12%	-14%	9%	-6%	-25%	?	nt	nt	RECQ1 inh-2=-13%
O=C(CCC1N=C2c3ccccc3N=C(SCc3cccc(Cl)c3)N2C1=O)NCc1cccs1 (stereo not drawn)	nt	nt	nt	-9%	nt	nt	nt	nt
Cc1cc(NC(=O)CSc2nnc(-c3ccc(S(=O)(=O)N4CCCC4)cc3)n2C)no1	5%	-4%	2%	1%	-20%	-7%	-4%	3%
SMILES	GoLoco inh red	L3MBTL1 block	APEX1 inh	BLM inh	JMJD2E inh	RECQ1 inh-1	RECQ1 conf	ADP FP counter	others
CCOc1ccccc1NC(=O)CN(C)S(=O)(=O)c1cnc[nH]1	-1%	14%	-3%	-1%	9%	16µM*	-1%[114 µM]	8%[91.9 µM]	RECQ1 inh-2=-2%
O=C(CN(Cc1ccccc1)S(=O)(=O)c1ccccc1)N/N=C/c1ccccc1[N+](=O)[O-]	4%	-5%	-4%	-8%	0%	-8%	1%	8%
Cc1cc2c(=O)n(Cc3ccco3)c(SCC(=O)c3ccc(Cl)s3)nc2s1	54%	3%	-6%	-8%	?	?	nt	nt	RECQ1 inh-2=-11%
NC(=O)C1CCN(c2nc(-c3ccc(C(F)(F)F)cc3)cs2)CC1	nt	nt	7%	nt	nt	nt	nt	nt
CC(C)(C)n1ncc2c(=O)n(Cc3c(F)ccc(F)c3Cl)cnc21	nt	nt	-3%	nt	nt	nt	nt	nt
CN(C)c1ncnc2ccc(-c3cccc(C#N)c3)cc12	-7%	nt	2%	-9%	nt	20%	nt	nt
CCOC(=O)c1cccc(NC(=O)Cc2ccc(NC(=O)N3CCCCc4ccccc43)cc2)c1	nt	nt	nt	-8%	nt	nt	nt	nt
N=C1/C(=C/c2ccc(-c3cccc(C(=O)O)c3)o2)C(=O)N=C2SC=C(c3ccccc3)N12	29%	nt	?	?	?	?	nt	nt	RECQ1 inh-2=?
O=C(O)CCCC(=O)N1CCc2cc(S(=O)(=O)NCc3ccc(F)cc3)ccc21	-11%	nt	19%	-14%	-1%	-8%	12%	6%

Screening data (PubChem BioAssay)
